Assay results: PubChem BioAssay AID1347426 (Functional Genomics Laboratory (NCATS/FGL), 2020)
The campaign covered roughly 31,000 sequences. About 1,400 (4.5%) were called active. This is one part of a sample in which actives are shown more often than they occur. A number with no mark means an inactive call.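 Rule for the calls: active = median seed-adjusted z-score above 1 or below -1; inactive = the rest.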

Test: Novel Modifiers of Survival Motor Neuron (SMN) Protein: Gene Identification via Genome-wide siRNA Screen;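 note: luminescence tracks full-length SMN protein made from the SMN2 reporter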
Conditions: HEK293T SMN2-luciferase reporter, siRNA knockdown, 72 h; actives lie on both sides
How it was run: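 Genome-wide siRNA screen (10418 genes, 3 siRNAs each, 1 pmol per well) by reverse transfection in HEK293T cells stably carrying an SMN2-luciferase reporter; luminescence after 72 hours, normalized to negative-control siRNA, log10-transformed, MAD-scored.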

With GUACAGGGAGCAGAUCAAATT against HRAS as the sequence, how does the median seed-adjusted z-score read?
Its median seed-adjusted z-score is -0.85.

For CUAAUUUACUAUUACGCUUTT against F2R, which median seed-adjusted z-score is on record?
Its median seed-adjusted z-score is -0.392.

For CUACCGUAACAACCGAAAATT against SCN10A, which median seed-adjusted z-score is on record?
The median seed-adjusted z-score was -0.401.

With GCACGACUGUUACUGGACUTT against POLRMT as the sequence, how does the median seed-adjusted z-score read?
Its median seed-adjusted z-score is 0.0812.

For GGAGAGGGUUGACAAAGUATT against PCYT1A, which median seed-adjusted z-score is on record?
The median seed-adjusted z-score was 0.0429.

With GGGCGAGUAUGACCGAUCATT against CTRL as the sequence, how does the median seed-adjusted z-score read?
The median seed-adjusted z-score was 0.0758.

For CAAAGUGACCAAGCAGAGATT against SF3A2, which median seed-adjusted z-score is on record?
Its median seed-adjusted z-score is -1.7 (active).

For GGAGCAGUAUUGACAACAATT against NUFIP1, which median seed-adjusted z-score is on record?
The median seed-adjusted z-score was -0.673.

With GAAGCAGAGGACAACAUGATT against SNRPD3 as the sequence, how does the median seed-adjusted z-score read?
Its median seed-adjusted z-score is -2.69 (active).

For GGGUCAUCUAUAUCCGCAATT against GPR132, which median seed-adjusted z-score is on record?
The median seed-adjusted z-score was 0.

With AUACUACGUUGAUUACAAATT against LRRTM1 as the sequence, how does the median seed-adjusted z-score read?
Its median seed-adjusted z-score is -0.528.

For GCUGUAGCCUUGAUGCCUATT against INMT, which median seed-adjusted z-score is on record?
Its median seed-adjusted z-score is 0.863.

Which median seed-adjusted z-score does the source give for CCAGAUAUGGUAUCCCAAUTT against ZNF227 here?
Its median seed-adjusted z-score is 0.0194.

Which median seed-adjusted z-score does the source give for CAUCAUGACAUGUAUGAUUTT against PAFAH1B3 here?
Its median seed-adjusted z-score is -0.381.

For CAGGUCAAGUGUUACCGAUTT against ZCCHC13, which median seed-adjusted z-score is on record?
The median seed-adjusted z-score was -0.297.

For CACGAAAUCAUGCAAAUCATT against RPL17, which median seed-adjusted z-score is on record?
Its median seed-adjusted z-score is -0.13.

For GCAGUUAACACUCAAGGAATT against MKKS, which median seed-adjusted z-score is on record?
The median seed-adjusted z-score was 1.03 (active).

For CCAUUGUAGUCUCUCCUCUTT against RECQL5, which median seed-adjusted z-score is on record?
The median seed-adjusted z-score was 0.

Which median seed-adjusted z-score does the source give for GCAUCAGCUCACAACAAAATT against SF3B4 here?
Its median seed-adjusted z-score is -2.56 (active).

With GGAGCUUCCCUAUAGUGAATT against HDAC3 as the sequence, how does the median seed-adjusted z-score read?
The median seed-adjusted z-score was 0.579.

For GUCUACCCAUGGACCCAGATT against HBG1, which median seed-adjusted z-score is on record?
Its median seed-adjusted z-score is -0.716.

Which median seed-adjusted z-score does the source give for GGAUUUGCCGAAUUAACAATT against RELB here?
The median seed-adjusted z-score was 1.16 (active).

With GGUUGCUACGGGAACAAUATT against ARSD as the sequence, how does the median seed-adjusted z-score read?
The median seed-adjusted z-score was -0.447.

With GGAACAAAAGGAUCGAAUATT against CLSTN3 as the sequence, how does the median seed-adjusted z-score read?
Its median seed-adjusted z-score is 0.

Which median seed-adjusted z-score does the source give for GCAACUCCUUCCUCGCUAATT against RBM17 here?
Its median seed-adjusted z-score is 0.

For GGAGAUCUCUCGUCUCAAUTT against KCNH4, which median seed-adjusted z-score is on record?
The median seed-adjusted z-score was -0.769.

For GAACUUUAUUGCAAAGUUUTT against CSRP3, which median seed-adjusted z-score is on record?
Its median seed-adjusted z-score is 0.15.

With CUAAUAACAGGGUACAGUATT against ZNF238 as the sequence, how does the median seed-adjusted z-score read?
Its median seed-adjusted z-score is -0.491.

Which median seed-adjusted z-score does the source give for GGCCUACUGUGGAAUUGGATT against TTC3 here?
The median seed-adjusted z-score was -1.17 (active).

For GUCUUGUAGAAAUCUCAGATT against RFC3, which median seed-adjusted z-score is on record?
Its median seed-adjusted z-score is 0.733.

Which median seed-adjusted z-score does the source give for GGUCUAAACUUGAUCCAAATT against CCAR1 here?
Its median seed-adjusted z-score is -1.18 (active).

With GCAGAAAGGUGUAACAUAATT against DDI2 as the sequence, how does the median seed-adjusted z-score read?
Its median seed-adjusted z-score is 1.27 (active).

Which median seed-adjusted z-score does the source give for CACUGUUUCUUCACCGGCATT against ZDHHC22 here?
The median seed-adjusted z-score was 0.00446.

For CCUUAUCCGCUACCUCCAATT against TAF5L, which median seed-adjusted z-score is on record?
The median seed-adjusted z-score was 0.409.

For GGACAAUCUUAUUCCUAUUTT against CFHR4, which median seed-adjusted z-score is on record?
Its median seed-adjusted z-score is -0.0972.

For GGGAAGUCUUUUAAUCGUATT against ZNF780B, which median seed-adjusted z-score is on record?
Its median seed-adjusted z-score is -0.332.

Which median seed-adjusted z-score does the source give for GCAUGCUCAUGGGUUACAATT against ZNF451 here?
The median seed-adjusted z-score was 0.

For GAAACGAACUGGGCAGUAUTT against FGF2, which median seed-adjusted z-score is on record?
Its median seed-adjusted z-score is 0.0208.

For GAGCAGUUCGAACACCUUATT against RBM4B, which median seed-adjusted z-score is on record?
Its median seed-adjusted z-score is -0.251.

For GCAGGAUGAUCUCAAGUAUTT against MOBKL2B, which median seed-adjusted z-score is on record?
The median seed-adjusted z-score was -0.613.

With CAGAUGCGGUUUAAACAGATT against TBC1D9B as the sequence, how does the median seed-adjusted z-score read?
The median seed-adjusted z-score was -0.906.

With UGGAAUCUGUGGUAAAGAATT against HGS as the sequence, how does the median seed-adjusted z-score read?
Its median seed-adjusted z-score is 1.16 (active).

With GCAGUACAGUGAAUGCCGATT against AKAP8 as the sequence, how does the median seed-adjusted z-score read?
The median seed-adjusted z-score was -0.252.

With GAUUGUCUUCGGUCUAUUATT against STAM as the sequence, how does the median seed-adjusted z-score read?
The median seed-adjusted z-score was 0.

For GGCUCCUCCUUGUACUCAATT against FOXO3, which median seed-adjusted z-score is on record?
The median seed-adjusted z-score was -0.712.

Which median seed-adjusted z-score does the source give for CAAUGUCCAGGGUAUCAUUTT against HAO2 here?
Its median seed-adjusted z-score is 0.039.

Which median seed-adjusted z-score does the source give for CUACGACGGUGAUAUUGGATT against HDAC2 here?
The median seed-adjusted z-score was -1.27 (active).

With CUAUCACUGUCUCAAGUCATT against ITGA10 as the sequence, how does the median seed-adjusted z-score read?
Its median seed-adjusted z-score is 0.378.

Which median seed-adjusted z-score does the source give for GCAUUGAUCCUCAGAGUAATT against PTPRU here?
Its median seed-adjusted z-score is 0.

Which median seed-adjusted z-score does the source give for ACAAGACUCUGGACAUUAATT against DHRS4 here?
The median seed-adjusted z-score was 0.263.

For GGCUGAAAACGGAGCACAATT against PCDHB16, which median seed-adjusted z-score is on record?
Its median seed-adjusted z-score is -0.523.

For UGACGACACUGACCGCAGATT against UBE2S, which median seed-adjusted z-score is on record?
Its median seed-adjusted z-score is 0.348.

Which median seed-adjusted z-score does the source give for CCACGUAACUAUCAUAAGATT against TLL1 here?
The median seed-adjusted z-score was 0.396.

Which median seed-adjusted z-score does the source give for GCUCUAAGGUUACGGAAGATT against MCOLN2 here?
Its median seed-adjusted z-score is -0.0234.

Which median seed-adjusted z-score does the source give for GAGACAGCCUGAUGGAGAATT against STC1 here?
Its median seed-adjusted z-score is -1.36 (active).

For CAGUCAACCUGAUUUGAGATT against SOX7, which median seed-adjusted z-score is on record?
The median seed-adjusted z-score was -0.387.

With AGAACAUCCUGAUAGACCUTT against PIM2 as the sequence, how does the median seed-adjusted z-score read?
Its median seed-adjusted z-score is 0.00597.

Which median seed-adjusted z-score does the source give for CAAAGUGGAUUCAAAGAUUTT against PRKCH here?
Its median seed-adjusted z-score is 0.761.

With CCUCCGGAGAGAAAAAUGATT against NXF2 as the sequence, how does the median seed-adjusted z-score read?
The median seed-adjusted z-score was -0.0513.

For GGACCGCUACUCUGAGUAUTT against KCNH6, which median seed-adjusted z-score is on record?
Its median seed-adjusted z-score is 0.424.

With CAGCCCGUUUUGAAGGGUATT against CRIP3 as the sequence, how does the median seed-adjusted z-score read?
The median seed-adjusted z-score was 1.7 (active).

Which median seed-adjusted z-score does the source give for AGCUUUCUUGAGCACCUGATT against LRRC32 here?
The median seed-adjusted z-score was 0.0464.

With CAACUGCUAGCUGAACGAATT against ITIH2 as the sequence, how does the median seed-adjusted z-score read?
Its median seed-adjusted z-score is 0.262.

With CGGUCUACAGCAUCGAGUATT against IL22RA1 as the sequence, how does the median seed-adjusted z-score read?
The median seed-adjusted z-score was -1.14 (active).

For GAUCCAUAGUACACGAAUATT against ADAM7, which median seed-adjusted z-score is on record?
The median seed-adjusted z-score was -0.0638.

For CCUGUGGUUUGCUAUCUAATT against SLC24A5, which median seed-adjusted z-score is on record?
Its median seed-adjusted z-score is -0.166.

Which median seed-adjusted z-score does the source give for GCGAUGAGGUGGACUUGUATT against ST3GAL1 here?
The median seed-adjusted z-score was 0.255.

Which median seed-adjusted z-score does the source give for GGAAUUUACAUGGUCUAUUTT against PHF6 here?
The median seed-adjusted z-score was -0.268.

Which median seed-adjusted z-score does the source give for CAACUUCUCCGUAGCAGAATT against AKT2 here?
The median seed-adjusted z-score was 0.
